Source: PubChem BioAssay (Paczesny and Yang Labs, IUPUI and University of Michigan)
ST2 IL33 inh: IL1RL1 inhibition; Q01638; AlphaLISA ST2-Fc/biotin-IL-33 interaction, 1 h; inhibition, % for hits at 17 µM; 2.3% of 78,000 active; AID 1259354; in the data active = inhibition above about 30%
Target sequence (Q01638 whole entry, looked up): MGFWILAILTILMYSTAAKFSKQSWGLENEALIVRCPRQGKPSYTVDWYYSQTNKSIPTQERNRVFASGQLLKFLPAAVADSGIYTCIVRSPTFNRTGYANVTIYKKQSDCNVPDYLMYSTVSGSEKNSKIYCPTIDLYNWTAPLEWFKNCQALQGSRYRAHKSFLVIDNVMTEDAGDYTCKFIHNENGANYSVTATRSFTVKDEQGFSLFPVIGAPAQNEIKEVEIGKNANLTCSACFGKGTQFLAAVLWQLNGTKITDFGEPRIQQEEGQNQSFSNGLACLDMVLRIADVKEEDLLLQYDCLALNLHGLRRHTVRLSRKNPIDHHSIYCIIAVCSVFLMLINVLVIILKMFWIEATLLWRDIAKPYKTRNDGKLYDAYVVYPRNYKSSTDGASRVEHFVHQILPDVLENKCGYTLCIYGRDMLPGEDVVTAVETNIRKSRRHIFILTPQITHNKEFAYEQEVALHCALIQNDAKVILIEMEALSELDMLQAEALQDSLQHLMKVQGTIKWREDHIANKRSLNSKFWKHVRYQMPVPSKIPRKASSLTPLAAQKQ
* marks the source's active call; other numbers are inactive results; i = inactive; ! = a repeat was not active. Only a selection was taken, and hits are over-represented in it overall.

SMILES	ST2 IL33 inh
CCOc1cc(C=C2C(=O)OC(C)(C(C)(C)C)OC2=O)ccc1OC (configuration not stated)	i
CC1=NN(c2ccccc2)C(=O)/C1=C/c1cccc(C(=O)O)c1	i
CCc1ccccc1NC(=O)c1c(OC)cccc1OC	i
CC1=NN(c2ccccc2)C(=O)/C1=C\c1ccccc1OCc1ccccc1	40%*
O=C(Cc1c(C(=O)O)[nH]c2ccccc12)NCCCN1CCN(c2ccccc2F)CC1	i
O=C(Nc1ccccc1O)c1ccc(S(=O)(=O)c2ccc(Cl)cc2)cc1	i
C=CCNC(=O)CCCn1nc([N+](=O)[O-])c(Br)c1C	i
COc1ccc(Cl)cc1C(=O)Nc1c2c(nn1C(C)(C)C)CSC2	i
O=[N+]([O-])c1ccccc1Oc1ccccc1	30%*
COc1cc(N/C=C(\C#N)c2nc(-c3cc4ccccc4oc3=O)cs2)c(OC)cc1Cl	i
Cc1c(N=Cc2cc([N+](=O)[O-])ccc2O)c(=O)n(-c2ccccc2)n1C	i
N#CC1=C(SCc2ccccc2)NC(=O)CC1c1ccc(F)cc1 (configuration not stated)	i
c1ccc(CNc2nc(NC3CCCCC3)nc(N3CCOCC3)n2)cc1	i
N#Cc1c(C(F)(F)F)cc(NCCN2CCOCC2)n2c1nc1ccccc12	34%*
O=[N+]([O-])c1ccc(S(=O)(=O)c2nc3ccccc3s2)c(Cl)c1	54%*
COc1cc(C(C[N+](=O)[O-])c2c(C)[nH]c3ccccc23)ccc1O (configuration not stated)	i
C=CCc1cc(OC)ccc1OCCOCCn1cnc2ccccc2c1=O	i
Cc1ccc(NC(=O)COc2ccc(Cl)cc2)cc1[N+](=O)[O-]	i
CC(c1cccs1)N(C)C(=O)c1ccc2sc(N)nc2c1 (configuration not stated)	i
CC1=C(C(=O)OCc2ccccc2)C(c2ccccc2)n2nnnc2N1 (configuration not stated)	i
Cc1cc2c(cc1Br)-n1c(nc3ccccc3c1=O)C2=O	i
COc1ccc(N=Cc2nc(-c3ccc(Br)cc3)oc2O)c([N+](=O)[O-])c1	i
COc1ccc(Nc2ccc(OC)cc2)cc1	70%*
Cc1ccc(Nc2nc(-c3ccc([N+](=O)[O-])cc3)cs2)cc1C	33%*
CCCN1CCC2(CC1)C1CN(CCC)CC=C1C(C#N)=C(N)C2(C#N)C#N (configuration not stated)	i
SMILES	ST2 IL33 inh
O=C(c1ccccc1Cl)N1N=C(c2ccccc2)CC1(O)C(F)(F)F (configuration not stated)	i
CC(C)Cc1ccc(S(=O)(=O)NC2CCN(Cc3ccccc3)CC2)cc1	i
Cc1ccc(N2C(=O)CSC2c2ccccn2)cc1 (configuration not stated)	i
CCOc1ccc2cc(-c3csc(Nc4ccccc4)n3)c(=O)oc2c1	i
CCOc1ccc(CN2CCN(Cc3ccc4c(c3)OCO4)CC2)cc1	i
COc1ccc(/C=C2\SC(N3CCCC3)=NC2=O)cc1	i
N#CSC(C#N)Cc1cccc(Cl)c1 (configuration not stated)	34%*
N=Nc1[nH]c(N)c2ccccc12	46%*
CCOc1cccc(C(Nc2ccccn2)c2ccc3ccc(C)nc3c2O)c1O (configuration not stated)	i
CC(=O)N1CCn2c3c(c4cc(C5CCCCC5)ccc42)CCCC31 (configuration not stated)	i
Cc1[nH]nc(SCC(=O)NCc2cccs2)c1[N+](=O)[O-]	i
Cc1ccsc1CN(C)C(=O)c1cnc(C(C)C)nc1C	i
O=C(COc1ccccc1)Nc1nc(-c2ccccc2)cs1	i
COC(=O)c1c(NC(=O)C(C)C)sc2c1CCC(C)C2 (configuration not stated)	i
CCSCCOC(=O)C1=C(C)NC2=C(C(=O)CCC2)C1c1cccc(Br)c1 (configuration not stated)	i
O=C(NCCc1ccccc1)C1CCN(S(=O)(=O)c2ccc(F)cc2)CC1	i
COc1ccc(C2C(C(=O)Nc3ccc(C)cn3)=C(C)NC3=C2C(=O)CCC3)c(OC)c1 (configuration not stated)	i
O=C1Nc2ccccc2/C1=C/C(=O)c1ccc(Cl)cc1	32%*
N#Cc1nc(-c2ccc(Cl)cc2)oc1NCc1ccco1	35%*!
c1nc(-c2cc(NC3CCCC3)nc3[nH]ccc23)cc(N2CCOCC2)n1	30%*
COc1cccc(-c2ccc(NC(=O)C3CCCN3C(=O)c3ccco3)cc2)c1 (configuration not stated)	i
CC1(C)CC(=O)C(C=Nc2cccc(C(F)(F)F)c2)=C(O)C1	i
COc1c(Cl)cc(Cl)cc1C(=O)Nc1ccccc1N1CCOCC1	i
O=C(CN1C(=O)/C(=C/c2ccccc2F)Sc2ccccc21)NCc1ccco1	i
O=C(NC[C@H]1O[C@@H](CO)[C@@H](O)[C@H]1N1CCN(c2ccc(F)cc2)CC1)c1cccs1	74%*
SMILES	ST2 IL33 inh
O=c1c(O[C@@H]2O[C@H](CO)[C@@H](O)[C@H](O)[C@H]2O[C@@H]2OC[C@@H](O)[C@H](O)[C@H]2O)c(-c2ccc(O)cc2)oc2cc(O)cc(O)c12	i
CCn1nc(C)c(CN(CCOC)C(=O)C2CCNCC2)c1C	i
COc1ccc(C2C(C#N)=C(N)Oc3n[nH]c(-c4ccc5ccccc5c4)c32)cc1OC (configuration not stated)	i
COc1ccc(Nc2cc(C)nc(N3CCN(S(=O)(=O)c4cc(Cl)c(C)cc4OC)CC3)n2)cc1	i
CCC(C)NC(=O)CCc1nc(-c2ccc(C)cc2)no1 (configuration not stated)	i
Cn1c(C(O)(c2ccccc2)c2nc3ccccc3n2C)nc2ccccc21	i
COc1cc([N+](=O)[O-])ccc1N1C(=O)c2c(C)nc3ccccc3c2C1=O	i
COc1cccc(-c2cc3c(n(Cc4ccccn4)c2=O)CCN(C(=O)c2cc4ccccc4o2)C3)c1	i
CC(=O)C1=NN(c2ccccc2)C2C(=O)N(c3ccc(C)cc3)C(=O)C12 (configuration not stated)	i
COc1ccc2cc3cc(C(=O)Nc4cc([N+](=O)[O-])ccc4OC)oc3nc2c1	i
Cc1c(C(=O)NCCCN2CCCC2)oc2ccc(S(=O)(=O)N3CC(C)CC(C)C3)cc12 (configuration not stated)	i
COc1ccccc1N1CCN([C@H]2[C@@H]3OC[C@@H](O3)[C@@H](NCc3cnc4ccccc4c3)[C@@H]2O)CC1	30%*
CCOc1cc(-c2c(C#N)c(N)n3c(nc4ccccc43)c2C#N)ccc1OC	37%*
CCOc1ccccc1N1CCN(C2CC(=O)N(c3ccccc3)C2=O)CC1 (configuration not stated)	i
O=[N+]([O-])c1ccccc1OCCOc1cccc2cccnc12	i
N#CC1=C(N)OC2=C(C(=O)CC(c3ccco3)C2)C1c1cn[nH]c1-c1ccc(F)cc1 (configuration not stated)	i
Cc1ccc(C2=NNC3(S2)C(=O)Nc2ccc(C)cc23)cc1 (configuration not stated)	44%*
Cc1cc(OCc2nc3ccccc3[nH]2)ccc1C(C)C	i
Cc1cc(C)n(CC(C)Nc2nc(-c3ccncc3)nc3c2CNC3)n1 (configuration not stated)	i
CC(=O)Nc1ccc(N=Cc2nc(-c3ccc(Cl)cc3)oc2O)cc1	33%*
COc1ccc(/C(N)=N\OC(=O)c2ccc3c(c2)OCO3)cc1OC	i
COc1ccc(-c2c(C#N)c(N)nc(OC)c2C#N)c(OC)c1	i
